The record followed here is PubChem BioAssay (NCATS).

Assay [1] addresses Cytochrome P450 3A4 (Homo sapiens) (UniProt P08684). The experiment in a line: qHTS for inhibitors of CYP3A4 against the NCATS DSHEA and TCM libraries (AID 1919971).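 Further: on the % scale 0 is the no-effect control and ±100 the full control effect; inhibition lowers luminescence from luciferin made by CYP3A4.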 A digest of the protocol: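 Each CYP isoform and its pro-luciferin substrate, at isoform-specific final concentrations, were preincubated 15 min at RT with substances. NADPH regeneration solution (1x) started a 30-45 min reaction, and P450-Glo luminescence was read.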
Background: In qHTS, concentration-response curves come from the screen itself.

Assay [2] deals with Cytochrome P450 1A2 (Homo sapiens) (UniProt P05177). As to the kind of experiment: qHTS for inhibitors of CYPIA2 against the NCATS DSHEA and TCM libraries (AID 1919976). Further: on the % scale 0 is the no-effect control and ±100 the full control effect. Put shortly:
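Reaction started with 1x NADPH regeneration solution and run 30-45 min, room temperature, protected from light, after compounds sat 15 min with CYP1A2 and pro-luciferin substrate. P450-Glo detection gave luminescence; furafylline served as control.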

The target of assay [3] is Bile acid receptor (Homo sapiens) (UniProt Q96RI1). As to the kind of experiment: qHTS assay for small molecule antagonists of farnesoid X receptor signaling (AID 588526; calls by dose curve; further: on the % scale 0 is the no-effect control and ±100 the full control effect). A digest of the protocol:
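Beta-lactamase reporter antagonist mode: HEK293T FXR-UAS-bla cells, titrated compound, CDCA stimulation, 16 h 37 C, CCF4 dye 2 h RT. Data normalized to CDCA 50 uM and DMSO; Hill-fit IC50.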

Assay [4] deals with Glucocorticoid receptor (Homo sapiens) (UniProt P04150). The experiment in a line: qHTS assay for small molecule agonists of glucocorticoid receptor signaling (AID 588532; active means well fitted curve in the direction sought with a large enough effect in the signal ratio, with a control signal flat; the % refers to the signal ratio;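 further: 100% = dexamethasone at 0.1 µM and 0% = DMSO only wells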). The following applies: HeLa MMTV-bla, beta-lactamase ratio, agonist, 18 h; stronger effect = higher value; percent of dexamethasone control, DMSO zero. A digest of the protocol:
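Agonist-mode qHTS: GRE-driven beta-lactamase in HeLa cells exposed 18 h to titrated compounds (up to 92 uM), then CCF4 ratio read after 2 h at RT; Hill-fitted EC50, efficacy relative to 0.1 uM dexamethasone.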

The nature of assay [5]: qHTS assay for small molecule activators of the nuclear factor-kappa B (NF-kB) signaling pathway (AID 651749; active means well fitted activation curve with a large enough effect in the signal ratio; the % refers to the signal ratio; further: % of control where 0% means no effect). The note with it: NF-kB-bla ME-180 cells, beta-lactamase FRET ratio, 16 h; stronger effect = higher value. Put shortly: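 Activation measured after 16 hr compound treatment at 37C, 5% CO2, of 2,000 ME-180 cells/well stably expressing an NF-kB response element–driven beta-lactamase reporter, via FRET-disruption fluorescence.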

Assay [6] is described as follows: qHTS assay for small molecule agonists of the antioxidant response element (ARE) signaling pathway measured by Nrf2-dependant transcriptional activity (AID 720636; active means well fitted curve in the direction sought with a large enough effect in the repeat runs; an effect the other way counts as inactive or inconclusive; further: % of control where 0% means no effect). A digest of the protocol: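 ARE-luc HepG2 cells carrying an Nrf2-responsive luciferase reporter were plated in medium with 1% dialyzed FBS, left 6 hr at 37 C to attach, then exposed to compound for 16 hr. Luciferase luminescence was read after ONE-Glo addition.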

Assay [7] can be described thus: NCATS anti-infectives library activity on the primary C. elegans qHTS viability assay (AID 1745855; calls by dose curve; further: potency means the concentration at half of the fitted maximal effect). A digest of the protocol: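 GFP read-out by 488 nm laser cytometry at day 0, 3 and 7, gated on object perimeter, area and peak intensity, scored viability of PE254-GFP-FLuc worms exposed to compound in S medium with bacterial capsules at 21 °C.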
The nature of assay [8]: qHTS profiling of the MIPE4 collection as inhibitors of Plasmodium falciparum (HB3) proliferation (AID 743347; call rule not given here;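 further: plate controls were DMSO vehicle wells for no effect and artemisinin wells for full effect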). The note with it: P. falciparum HB3 in erythrocytes, SYBR Green DNA, 72 h; at 28.5 µM (top of the series). Put shortly: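 Parasite DNA was quantified by SYBR Green I fluorescence (ex 485, em 535 nm) after overnight lysis in saponin/Triton buffer at room temperature. Cultures at 0.3% parasitemia and 2.5% hematocrit were first exposed to compound for 72 h at 37 C; signals were normalised to artemisinin (0.29 uM) and vehicle wells.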

Assay [9] addresses RecQ-like DNA helicase BLM (Homo sapiens) (UniProt P54132). As to the kind of experiment: qHTS Validation Assay for Inhibitors of Bloom's syndrome helicase (BLM) (AID 2364).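 Further: plate controls were DMSO vehicle for no effect and enzyme-free control for full effect.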 A digest of the protocol:
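Forked 20-bp duplex substrate (200 nM, TAMRA/BHQ-2) plus 2 mM ATP added after 15 min compound preincubation with 50 nM enzyme, pH 8.0, poly(dI-dC) 2.5 ug/ml. Strand separation followed by fluorescence (525/598 nm) over 2 h, normalized to enzyme-free and DMSO controls.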

A short description of assay [10]: qHTS for Inhibitors of the vitamin D receptor (VDR): Hit Validation using a Texas Red Assay (AID 602201). Further: potency means the concentration at half of the fitted maximal effect. The following applies: VDR coregulator binding, Texas Red fluorescence polarization; agonist-bound VDR ligand-binding domain. An excerpt:
The vitamin D receptor (VDR) is a ligand-activated transcription factor and is partially responsible for the regulation of the endocrine system. This includes the transcriptional regulation of genes involved in the production of the parathyroid hormone (PTH) and the regulation of the blood calcium level. High levels of PHT can cause hypercalcemia in the case of primary and tertiary hyperparathyroidism. The VDR-mediated gene regulation, activated by its ligand 1,25-dihydroxyvitamin D3 (1,25-(OH)2D3), is governed by the recruitment of coactivators. Our hypothesis is that small molecules, with the ability to inhibit the interaction between VDR and certain coactivators, are able to selectively modulate VDR-mediated transcription. Our long term objective is the application these VDR-coactivator inhibitors to study the role of VDR-coactivator binding for specific VDR regulated genes. Ultimately, these molecules can be developed into new treatments for hypercalcemic hyperparathyroidism. No small molecule or non-peptide inhibitors are known for the VDR-coactivator interaction.
In a collaboration between the University of Wisconsin, Milwaukee and the NIH Chemical Genomics Center (NCGC) a HTS-compatible enzymatic assay was developed. The assay uses fluorescence polarization as its read-out to measure the inhibition between VDR and coregulator peptide SRC2-3 exerted by small molecules. This assay was used to screen the NIH Molecular Libraries Small Molecule Repository (MLSMR). The HTS assay detects polarization at 665 nm emitted by the Alexa Fluor 647 dye. This validation assay detects polarization of the emission from Texas-Red at 615 nm.
NIH Chemical Genomics Center [NCGC]
NIH Molecular Libraries Probe Centers Network [MLPCN] […]
Four microliter of either 1.5 uM VDR-LBD, […] LG19078, and 7 nM Texas Red (all final concentrations) in columns 1, 2, and 5 to 48 or 7 nM Texas Red in columns 3 and 4 are dispensed into black medium-binding solid bottom Greiner plates. […] It is then read on the Envision for a fluorescent polarization read-out (Ex 595 nm/Em 615 nm)

Several values for one entry are separate records, joined by “and”; a condition that tells them apart may be missing. Identical values can stand only once. Results filed as inconclusive are left out. Activity calls are given as the source filed them. Unless noted, the call rests on the fitted dose curve; in most records, active means well fitted curve in the direction sought with a large enough effect; inconclusive means small, poorly fitted or top-dose-only effect, or another doubt; inactive means no such curve, though single readings can be large; an effect the other way counts as inactive or inconclusive.

Chain of Glucocorticoid receptor (Homo sapiens) (P04150 whole entry, looked up): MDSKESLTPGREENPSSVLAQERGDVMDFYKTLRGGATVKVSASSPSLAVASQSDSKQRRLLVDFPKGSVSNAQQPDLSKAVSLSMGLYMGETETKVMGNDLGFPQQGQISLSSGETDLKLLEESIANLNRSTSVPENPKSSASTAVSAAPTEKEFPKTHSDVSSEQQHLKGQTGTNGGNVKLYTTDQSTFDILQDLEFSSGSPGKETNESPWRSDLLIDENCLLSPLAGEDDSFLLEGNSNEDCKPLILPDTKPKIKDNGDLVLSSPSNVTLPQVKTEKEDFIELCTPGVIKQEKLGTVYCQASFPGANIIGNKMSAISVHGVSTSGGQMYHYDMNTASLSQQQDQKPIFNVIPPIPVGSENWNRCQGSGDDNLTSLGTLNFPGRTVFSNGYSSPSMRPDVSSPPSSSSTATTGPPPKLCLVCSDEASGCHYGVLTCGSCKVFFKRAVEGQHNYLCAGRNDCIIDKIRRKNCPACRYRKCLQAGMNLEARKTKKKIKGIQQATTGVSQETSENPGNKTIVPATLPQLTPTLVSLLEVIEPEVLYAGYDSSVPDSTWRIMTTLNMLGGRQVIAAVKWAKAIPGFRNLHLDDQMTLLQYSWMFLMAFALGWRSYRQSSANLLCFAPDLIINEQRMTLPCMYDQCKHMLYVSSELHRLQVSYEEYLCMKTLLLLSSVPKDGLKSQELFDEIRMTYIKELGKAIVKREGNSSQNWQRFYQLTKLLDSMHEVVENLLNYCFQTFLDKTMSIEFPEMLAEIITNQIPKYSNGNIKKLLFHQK
Chain of Cytochrome P450 1A2 (Homo sapiens) (P05177 whole entry, looked up): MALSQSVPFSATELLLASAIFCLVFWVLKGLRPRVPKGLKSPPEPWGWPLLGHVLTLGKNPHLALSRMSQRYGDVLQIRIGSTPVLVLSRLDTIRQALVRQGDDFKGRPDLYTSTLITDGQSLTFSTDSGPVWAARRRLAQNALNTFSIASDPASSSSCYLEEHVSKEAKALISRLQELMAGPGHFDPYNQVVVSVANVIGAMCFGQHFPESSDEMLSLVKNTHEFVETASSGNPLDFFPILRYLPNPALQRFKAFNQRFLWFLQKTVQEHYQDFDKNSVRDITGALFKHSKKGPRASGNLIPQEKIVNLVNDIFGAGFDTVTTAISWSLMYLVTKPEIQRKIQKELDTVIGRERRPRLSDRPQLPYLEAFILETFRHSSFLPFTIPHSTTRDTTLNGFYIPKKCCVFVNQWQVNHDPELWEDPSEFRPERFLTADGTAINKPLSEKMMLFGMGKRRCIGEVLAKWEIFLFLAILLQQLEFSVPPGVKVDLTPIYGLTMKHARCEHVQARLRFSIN
Chain of Cytochrome P450 3A4 (Homo sapiens) (P08684 whole entry, looked up, canonical isoform): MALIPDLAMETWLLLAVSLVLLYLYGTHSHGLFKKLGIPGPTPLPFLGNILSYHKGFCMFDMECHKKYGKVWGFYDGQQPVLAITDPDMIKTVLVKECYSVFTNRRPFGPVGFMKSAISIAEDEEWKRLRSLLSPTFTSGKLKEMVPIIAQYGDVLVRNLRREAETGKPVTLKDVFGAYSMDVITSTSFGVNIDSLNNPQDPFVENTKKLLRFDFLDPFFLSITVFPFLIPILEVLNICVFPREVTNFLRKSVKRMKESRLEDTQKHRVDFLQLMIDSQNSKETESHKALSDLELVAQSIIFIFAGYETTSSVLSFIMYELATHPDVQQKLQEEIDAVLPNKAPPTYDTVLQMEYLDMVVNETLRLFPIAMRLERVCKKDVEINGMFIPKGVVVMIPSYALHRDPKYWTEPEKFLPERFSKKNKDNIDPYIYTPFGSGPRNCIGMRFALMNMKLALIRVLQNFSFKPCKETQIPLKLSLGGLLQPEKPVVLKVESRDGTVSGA
Chain of RecQ-like DNA helicase BLM (Homo sapiens) (P54132 whole entry, looked up): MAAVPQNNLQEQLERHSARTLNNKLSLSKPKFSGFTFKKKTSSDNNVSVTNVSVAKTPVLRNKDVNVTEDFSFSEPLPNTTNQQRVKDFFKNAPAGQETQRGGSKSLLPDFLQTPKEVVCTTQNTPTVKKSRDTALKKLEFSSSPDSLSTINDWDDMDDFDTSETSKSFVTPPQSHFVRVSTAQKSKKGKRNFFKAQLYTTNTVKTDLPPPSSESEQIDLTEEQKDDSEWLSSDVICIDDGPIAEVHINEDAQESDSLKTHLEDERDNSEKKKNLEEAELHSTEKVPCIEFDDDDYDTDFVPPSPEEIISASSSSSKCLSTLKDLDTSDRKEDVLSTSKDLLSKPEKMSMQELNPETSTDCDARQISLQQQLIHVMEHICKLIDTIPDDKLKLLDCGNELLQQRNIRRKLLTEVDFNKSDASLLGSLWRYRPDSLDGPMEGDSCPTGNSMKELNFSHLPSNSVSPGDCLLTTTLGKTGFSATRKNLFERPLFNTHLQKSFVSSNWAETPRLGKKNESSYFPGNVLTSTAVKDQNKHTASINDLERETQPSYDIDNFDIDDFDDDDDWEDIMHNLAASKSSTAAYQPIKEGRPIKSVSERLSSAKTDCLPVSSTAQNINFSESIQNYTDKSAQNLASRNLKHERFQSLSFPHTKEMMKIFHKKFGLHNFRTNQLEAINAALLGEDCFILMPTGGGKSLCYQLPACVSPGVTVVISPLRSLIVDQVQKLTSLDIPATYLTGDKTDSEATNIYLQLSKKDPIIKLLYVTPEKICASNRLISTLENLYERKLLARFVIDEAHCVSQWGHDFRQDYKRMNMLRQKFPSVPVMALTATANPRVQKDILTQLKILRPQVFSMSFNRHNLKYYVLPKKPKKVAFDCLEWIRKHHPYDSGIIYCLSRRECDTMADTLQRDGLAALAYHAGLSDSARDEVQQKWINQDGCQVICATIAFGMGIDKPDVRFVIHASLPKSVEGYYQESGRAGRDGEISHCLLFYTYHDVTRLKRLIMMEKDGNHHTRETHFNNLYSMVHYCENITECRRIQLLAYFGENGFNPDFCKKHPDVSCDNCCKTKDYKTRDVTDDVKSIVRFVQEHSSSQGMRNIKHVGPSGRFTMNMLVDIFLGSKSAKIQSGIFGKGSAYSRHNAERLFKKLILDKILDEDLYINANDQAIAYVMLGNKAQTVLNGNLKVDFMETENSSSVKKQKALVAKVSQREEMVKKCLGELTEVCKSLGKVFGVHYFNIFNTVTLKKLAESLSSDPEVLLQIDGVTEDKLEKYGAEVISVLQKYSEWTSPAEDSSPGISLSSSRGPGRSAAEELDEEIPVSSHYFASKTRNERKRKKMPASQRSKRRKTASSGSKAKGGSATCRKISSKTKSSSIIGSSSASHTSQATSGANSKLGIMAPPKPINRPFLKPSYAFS
Chain of Bile acid receptor (Homo sapiens) (Q96RI1 whole entry, looked up): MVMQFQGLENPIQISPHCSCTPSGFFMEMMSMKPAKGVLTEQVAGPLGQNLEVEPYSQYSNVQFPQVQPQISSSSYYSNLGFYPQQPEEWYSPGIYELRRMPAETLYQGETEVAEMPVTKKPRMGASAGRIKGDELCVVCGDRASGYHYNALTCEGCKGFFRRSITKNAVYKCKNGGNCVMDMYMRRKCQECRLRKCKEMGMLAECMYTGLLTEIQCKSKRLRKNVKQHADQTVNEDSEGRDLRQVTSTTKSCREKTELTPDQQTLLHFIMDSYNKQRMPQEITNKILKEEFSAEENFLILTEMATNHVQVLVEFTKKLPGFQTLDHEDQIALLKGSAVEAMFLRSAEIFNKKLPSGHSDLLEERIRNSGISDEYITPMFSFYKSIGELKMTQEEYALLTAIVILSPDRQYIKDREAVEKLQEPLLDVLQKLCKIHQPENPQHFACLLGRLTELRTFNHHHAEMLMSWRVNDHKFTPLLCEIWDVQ

With `CC/C=C\C/C=C\C/C=C\C/C=C\C/C=C\CCCCCC(=O)O`, the molecule was classed as inactive in [1] and in assay [2]. In the case of `CC(=O)[C@H]1[C@H](C#N)C[C@H]2[C@@H]3CC=C4C[C@@H](O)CC[C@]4(C)[C@H]3CC[C@@]21C`, the call in assay [3] and in assay [6] was inactive. The activation in [4] is -8.47% (inactive) and 3.7% (inactive); in [5], -1.18% (inactive) and -2.42% (inactive). For `N#CC(=C(/N)Sc1ccccc1N)/C(C#N)=C(\N)Sc1ccccc1N`, the Potency in assay [7] was 5.15 µM (active).

With `CN[C@@H]1[C@H](O)[C@H](O[C@@H]2[C@H](O)[C@@H](O[C@H]3O[C@H]([C@@H](C)NC)CC[C@H]3N)[C@@H](N)C[C@H]2N)OC[C@]1(C)O`, the growth, % of control in [8] stood at 107%. In the case of `NCCNS(=O)(=O)c1cccc2cnccc12`, in [9], the Potency entry was “inactive”. As to `O=C1c2ccccc2CC[C@H]1CNCCc1ccc(O)cc1`, the Potency in assay [10] was 25.1 µM (active).
